Measured values as given in publication PMC5540273 (PLoS ONE, 2017).
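Further: KINOMEscan kinase panel screen.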

What follows are compounds tested on LTK. Conditions: concentration: 1 μM, replicates: in singlicate; n = 1.
With `COC(=O)c1c(-c2ccccc2)c2cc(Br)ccc2c(=O)n1Cc1ccc(S(C)(=O)=O)cc1` the “%Inh” value was 9%.
With `Cc1nnc(-c2ccc(C)c(-c3ccc(C(=O)O)cc3)c2)o1` [GW608005] the “%Inh” value was 0%.
In the case of `COc1cc2nccc(Nc3ccc(OCc4ccc(NC(C)=O)cc4)cc3)c2cc1OC.Cl` [GW440135], the “%Inh” value is reported as 0%.
`Cc1nc(N(C)[C@H]2CN(C(=O)CC#N)CC[C@H]2C)c2cc[nH]c2n1` was tested, and the “%Inh” value was 0%.
For `Nc1nc(N)c2nc(-c3ccccc3)[nH]c2n1` [SKF-12778], the “%Inh” value was 5%.
With `Cl.c1ccc(Cn2cnc3cc(Nc4ncnc5ccccc45)ccc32)cc1` [GW272142] the “%Inh” value was 0%.
For `COC(=O)c1c(-c2ccccc2)c2cc(Br)ccc2c(=O)n1Cc1ccc(NC(=O)CCC(=O)O)cc1`, the “%Inh” value was 3%.
For `O=C(Nc1ccc2c(c1)OCO2)NC1CCN(c2ccnc(NCc3ccc(F)cc3)n2)CC1` [GSK1379859], the “%Inh” value was 1%.
With `Cc1ccccc1COc1cc(-n2cnc3cc(Cl)ccc32)sc1C(N)=O` [GW813349] the “%Inh” value was 9%.
`Nc1n[nH]c2ncc(-c3ccccc3)cc12` [SB-517081] was tested, and the “%Inh” value was 0%.
In the case of `COc1ccc(-c2coc3ccc(-c4nnc(SCc5cccc(C#N)c5)o4)cc23)cc1`, the “%Inh” value is reported as 0%.
With `Cc1cccc(-c2nc(Nc3ccc4c(cnn4C)c3)c3ccccc3n2)n1` [GW876731] the “%Inh” value was 0%.
In the case of `CN(C)c1cc(-c2ccc3c(N)n[nH]c3c2)nc(N)n1` [GSK2219329], the “%Inh” value is reported as 4%.
For `COc1cc2ncn(-c3cc(OCCCc4ccccc4)c(C(N)=O)s3)c2cc1OC` [GSK205189], the “%Inh” value was 0%.
`CCC(=O)c1c(-c2ccccc2)c2cc(Cl)ccc2c(=O)n1Cc1cc(S(C)(=O)=O)n(CCC(C)(C)O)n1` was tested, and the “%Inh” value was 6%.
`COc1cccc(C2=C(Nc3cccc(C(=O)O)c3)C(=O)NC2=O)c1` [SB-390770] was tested, and the “%Inh” value was 32%.
With `CCc1nc(-c2cccc(C)c2)c(-c2ccncc2)s1` the “%Inh” value was 0%.
`CCC(=O)c1c(-c2ccccc2)c2cc(Cl)ccc2c(=O)n1Cc1cc(C(=O)NC2CC2)n(C)n1` was tested, and the “%Inh” value was 16%.
In the case of `CCS(=O)(=O)c1ccc(OC)c(Nc2ncc(-c3ccc(F)cc3)o2)c1.Cl` [GW591947], the “%Inh” value is reported as 0%.
For `COc1cccc(C2=C(N(C)c3ccccc3)C(=O)NC2=O)c1` [SB-334865], the “%Inh” value was 0%.
With `CCCC(=O)Nc1n[nH]c2ncc(-c3cccc4ccccc34)cc12` [SB-642057] the “%Inh” value was 0%.
`C[C@@H]1CC[C@H](C(=O)NC2CCCCC2)CN1c1cc(-c2ccc3c(N)n[nH]c3c2)nc(N)n1` [GSK2291363] was tested, and the “%Inh” value was 0%.
With `COc1cc(Nc2nccc(N3CCC(NC(=O)C(C)c4ccc(Cl)cc4)C3)n2)cc(OC)c1OC` (stereo not drawn) [GSK1379757] the “%Inh” value was 28%.
For `O=C(Nc1n[nH]c2nc(-c3ccccc3)c(Cl)cc12)C1CC1` [SB-734909], the “%Inh” value was 0%.
For `CN1C(=O)C(Nc2ccccc2)=C(c2ccccc2)C1=O` [SB-300079], the “%Inh” value was 0%.
`CCn1c(-c2nonc2N)nc2ccccc21` [SB-693162/GW549034] was tested, and the “%Inh” value was 4%.
In the case of `Nc1nc(-c2ccccc2F)c(-c2ccnc3ccccc23)s1` [GW560459], the “%Inh” value is reported as 22%.
In the case of `Cc1ccc(Oc2ccc(Nc3ncnc4cc[nH]c34)cc2C)cn1`, the “%Inh” value is reported as 0%.
In the case of `O=C(NCc1cccs1)c1cc(C(=O)c2c(Cl)cccc2Cl)c[nH]1` [GW823670], the “%Inh” value is reported as 11%.
`COc1ccc(-c2cc3c(C)nc(N)nc3n([C@H]3CC[C@H](O)CC3)c2=O)cn1` was tested, and the “%Inh” value was 0%.
In the case of `COc1cc2ncn(-c3cc(OCc4ccncc4Br)c(C(N)=O)s3)c2cc1OC` [GW854278], the “%Inh” value is reported as 7%.
For `Cc1cc(Nc2nc(-c3cccc(C)n3)nc3ccccc23)ccn1` [GW872411], the “%Inh” value was 0%.
In the case of `COc1ccc(CNC(=O)NC2CCN(c3ccnc(Nc4ccc(F)cc4)n3)C2)cc1` (stereo not drawn) [GSK1379706], the “%Inh” value is reported as 15%.
For `COc1cc(Nc2nccc(N3CCC(NC(=O)C4COc5ccccc5O4)C3)n2)cc(OC)c1OC` (stereo not drawn) [GSK1379761], the “%Inh” value was 38%.
For `COc1cccc(-n2cnc3c(N)ncnc32)c1` [SKF-97416], the “%Inh” value was 0%.
`CCC(=O)c1c(-c2ccccc2)c2cc(Cl)ccc2c(=O)n1Cc1cc(S(C)(=O)=O)n(CC(F)F)n1` was tested, and the “%Inh” value was 0%.
